Measurements as given in PubChem BioAssay (Tox21).
Records with an inconclusive call do not appear. A call without a number means that no potency is given here. Calls of active or inactive are those of the source. Unless noted, calls come from the whole dose curve; as a rule, active = well fitted curve in the direction sought with a large enough effect in the repeat runs; inconclusive = weak or mixed curves; inactive = no such curve, though single readings can be large; an effect the other way counts as inactive or inconclusive.

Test system: not listed separately
Experiment: qHTS assay to identify small molecule agonists of the estrogen receptor beta (ER-beta) signaling pathway - cell viability counter screen (AID 1259380); note: nearly all actives have a fitted effect of over 30% in size
Conditions: ER-beta-bla HEK293T viability, CellTiter-Glo luminescence, 16 h; series mostly up to 92.4 µM
Procedure, shortened: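 CellTiter-Glo read, 30 min RT, same wells as bla assay; cells ER-beta-UAS-bla HEK293T; 16 hr compound, 37C; medium 2% charcoal-stripped FBS.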

For `CCOC(=O)Nc1ccc(NCc2ccc(F)cc2)nc1N`, which Potency is on record?
The Potency was “inactive”.

Which Potency does the source give for `CCCCC(CC)COC(=O)c1ccccc1O` (stereo unspecified) here?
The Potency was “inactive”.

For `O=C1NC(=O)[C@@]2(CCOc3ccc(F)cc32)N1`, which Potency is on record?
Its Potency is “inactive”.

Which Potency does the source give for `NC(=O)Nc1ccccc1` here?
Its Potency is “inactive”.

Which Potency does the source give for `CC/C=C\CC/C=C/C(OCC)OCC` here?
The Potency was “inactive”.

For `CCO/C([O-])=N/c1c[n+](N2CCOCC2)no1`, which Potency is on record?
The Potency was “inactive”.

Which Potency does the source give for `COC(=O)C1=C(C)NC(C)=C(C(=O)OC)C1c1ccccc1[N+](=O)[O-]` here?
The Potency was “inactive”.

With `CC/C=C\CCOC(C)=O` as the compound, how does the Potency read?
The Potency was “inactive”.

Which Potency does the source give for `CC(C)=CCCC(C)CC(=O)O` (stereo unspecified) here?
Its Potency is “inactive”.

With `COC(C)(C)CCCC(C)CC=O` (stereo unspecified) as the compound, how does the Potency read?
The Potency was “inactive”.

For `O=C[C@H](O)[C@@H](O)[C@H](O)[C@H](O)CO`, which Potency is on record?
Its Potency is “inactive”.

For `O=c1[nH]c(=O)n([C@H]2C[C@H](O)[C@@H](CO)O2)cc1I`, which Potency is on record?
Its Potency is “inactive”.

Which Potency does the source give for `CCCCOCCOCCOCCCC` here?
The Potency was “inactive”.

For `CC(C)CCCC(C)N` (stereo unspecified), which Potency is on record?
The Potency was “inactive”.

Which Potency does the source give for `O=c1n(CCO)c(=O)n(CCO)c(=O)n1CCO` here?
The Potency was “inactive”.

With `CCCCCCCCCCCCCCCCC` as the compound, how does the Potency read?
Its Potency is “inactive”.

With `CCC(=O)OC(C)c1ccccc1` (stereo unspecified) as the compound, how does the Potency read?
The Potency was “inactive”.

For `Nc1c[n+](N2CCOCC2)no1`, which Potency is on record?
Its Potency is “inactive”.

For `CC(C)NCC(O)c1ccc(NS(C)(=O)=O)cc1` (stereo unspecified), which Potency is on record?
The Potency was “inactive”.

Which Potency does the source give for `CC1(C)CO[C@@H](CC(=O)O)CN1` here?
The Potency was “inactive”.

For `C1CN(CCOCCN2CCOCC2)CCO1`, which Potency is on record?
The Potency was “inactive”.

For `O=C1CCCCCCCCCCCN1`, which Potency is on record?
Its Potency is “inactive”.

For `CCCN(CCC)CCc1cccc2c1CC(=O)N2`, which Potency is on record?
The Potency was “inactive”.

With `CCOC(=O)C(=O)OCC` as the compound, how does the Potency read?
Its Potency is “inactive”.

Which Potency does the source give for `CCOC(=O)c1cccc(N)c1` here?
The Potency was “inactive”.

With `COc1cc(C(=O)N2CCCCCCC2)cc(OC)c1OC` as the compound, how does the Potency read?
The Potency was “inactive”.

With `Cc1cc2c(cc1S(N)(=O)=O)S(=O)(=O)CCC2` as the compound, how does the Potency read?
The Potency was “inactive”.

For `C[C@H](NC(CCc1ccccc1)C(=O)O)C(=O)N1CCC[C@H]1C(=O)O` (stereo partly specified), which Potency is on record?
Its Potency is “inactive”.

For `COc1ccccc1OCC(O)CN1CCN(CC(=O)Nc2c(C)cccc2C)CC1` (stereo unspecified), which Potency is on record?
The Potency was “inactive”.

Which Potency does the source give for `CN1CCC(=C2c3ccccc3CC(=O)c3sccc32)CC1` here?
The Potency was “inactive”.

With `COCCCOCCCOC` as the compound, how does the Potency read?
The Potency was “inactive”.

Which Potency does the source give for `Nc1cc(=O)[nH]c(N)n1` here?
Its Potency is “inactive”.

With `NC(=O)c1cn(Cc2c(F)cccc2F)nn1` as the compound, how does the Potency read?
The Potency was “inactive”.

For `CO/N=C(/C(=O)N[C@@H]1C(=O)N2C(C(=O)OCOC(=O)C(C)(C)C)=C(C)CS[C@H]12)c1csc(N)n1`, which Potency is on record?
Its Potency is “inactive”.

For `CCCCCCCCCCCCCC=O`, which activity change, negative = cytotoxicity is on record?
The activity change, negative = cytotoxicity was -3.43% [at 8.39 µM] (inactive).

Test system: not listed separately
Experiment: qHTS assay to identify small molecule antagonists of the estrogen receptor beta (ER-beta) signaling pathway - cell viability counter screen (AID 1259382);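 note: HEK293T cells carrying ER-beta-UAS-bla reporter stimulated with estradiol; nearly all actives have a fitted effect of over 55% in size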
Conditions: ER-beta-UAS-bla HEK293T viability, CellTiter-Glo luminescence, 16 h; series mostly up to 92.4 µM
Procedure, shortened: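 In this multiplexed counter screen, cells were seeded at 2,000 per well in medium with 2% charcoal-stripped FBS and incubated 6 hr before compound and 1nM final E2 were added. Sixteen hours later, ATP-based luminescence reported viability.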

For `CCOC(=O)Nc1ccc(NCc2ccc(F)cc2)nc1N`, which Potency is on record?
Its Potency is “inactive”.

For `CCCCC(CC)COC(=O)c1ccccc1O` (stereo unspecified), which Potency is on record?
Its Potency is “inactive”.

With `O=C1NC(=O)[C@@]2(CCOc3ccc(F)cc32)N1` as the compound, how does the Potency read?
The Potency was “inactive”.

For `NC(=O)Nc1ccccc1`, which Potency is on record?
The Potency was “inactive”.

With `CC/C=C\CC/C=C/C(OCC)OCC` as the compound, how does the Potency read?
Its Potency is “inactive”.

With `CCO/C([O-])=N/c1c[n+](N2CCOCC2)no1` as the compound, how does the Potency read?
The Potency was “inactive”.

With `COC(=O)C1=C(C)NC(C)=C(C(=O)OC)C1c1ccccc1[N+](=O)[O-]` as the compound, how does the Potency read?
Its Potency is “inactive”.

With `CC/C=C\CCOC(C)=O` as the compound, how does the Potency read?
The Potency was “inactive”.

For `CC(C)=CCCC(C)CC(=O)O` (stereo unspecified), which Potency is on record?
Its Potency is “inactive”.

With `COC(C)(C)CCCC(C)CC=O` (stereo unspecified) as the compound, how does the Potency read?
Its Potency is “inactive”.

With `O=C[C@H](O)[C@@H](O)[C@H](O)[C@H](O)CO` as the compound, how does the Potency read?
Its Potency is “inactive”.

Which Potency does the source give for `O=c1[nH]c(=O)n([C@H]2C[C@H](O)[C@@H](CO)O2)cc1I` here?
The Potency was “inactive”.

Which Potency does the source give for `CCCCOCCOCCOCCCC` here?
Its Potency is “inactive”.

Which Potency does the source give for `CC(C)CCCC(C)N` (stereo unspecified) here?
Its Potency is “inactive”.

For `O=c1n(CCO)c(=O)n(CCO)c(=O)n1CCO`, which Potency is on record?
The Potency was “inactive”.

For `CCCCCCCCCCCCCCCCC`, which Potency is on record?
Its Potency is “inactive”.

For `CCC(=O)OC(C)c1ccccc1` (stereo unspecified), which Potency is on record?
Its Potency is “inactive”.

For `Nc1c[n+](N2CCOCC2)no1`, which Potency is on record?
Its Potency is “inactive”.

For `CC(C)NCC(O)c1ccc(NS(C)(=O)=O)cc1` (stereo unspecified), which Potency is on record?
The Potency was “inactive”.

With `CC1(C)CO[C@@H](CC(=O)O)CN1` as the compound, how does the Potency read?
The Potency was “inactive”.

Which Potency does the source give for `C1CN(CCOCCN2CCOCC2)CCO1` here?
Its Potency is “inactive”.

For `O=C1CCCCCCCCCCCN1`, which Potency is on record?
The Potency was “inactive”.

With `CCCN(CCC)CCc1cccc2c1CC(=O)N2` as the compound, how does the Potency read?
The Potency was “inactive”.

For `CCOC(=O)C(=O)OCC`, which Potency is on record?
The Potency was “inactive”.

With `CCOC(=O)c1cccc(N)c1` as the compound, how does the Potency read?
The Potency was “inactive”.

With `COc1cc(C(=O)N2CCCCCCC2)cc(OC)c1OC` as the compound, how does the Potency read?
Its Potency is “inactive”.

For `Cc1cc2c(cc1S(N)(=O)=O)S(=O)(=O)CCC2`, which Potency is on record?
Its Potency is “inactive”.

Which Potency does the source give for `C[C@H](NC(CCc1ccccc1)C(=O)O)C(=O)N1CCC[C@H]1C(=O)O` (stereo partly specified) here?
The Potency was “inactive”.

With `COc1ccccc1OCC(O)CN1CCN(CC(=O)Nc2c(C)cccc2C)CC1` (stereo unspecified) as the compound, how does the Potency read?
The Potency was “inactive”.

For `CN1CCC(=C2c3ccccc3CC(=O)c3sccc32)CC1`, which Potency is on record?
Its Potency is “inactive”.

Which Potency does the source give for `COCCCOCCCOC` here?
The Potency was “inactive”.

Which Potency does the source give for `Nc1cc(=O)[nH]c(N)n1` here?
The Potency was “inactive”.

For `NC(=O)c1cn(Cc2c(F)cccc2F)nn1`, which Potency is on record?
Its Potency is “inactive”.

Which Potency does the source give for `CO/N=C(/C(=O)N[C@@H]1C(=O)N2C(C(=O)OCOC(=O)C(C)(C)C)=C(C)CS[C@H]12)c1csc(N)n1` here?
The Potency was “inactive”.

For `CCCCCCCCCCCCCC=O`, which activity change, negative = cytotoxicity is on record?
The activity change, negative = cytotoxicity was -3.46% [at 8.39 µM] (inactive).

Target: Estrogen receptor (Homo sapiens) (UniProt P03372)
Sequence (P03372 whole entry, looked up): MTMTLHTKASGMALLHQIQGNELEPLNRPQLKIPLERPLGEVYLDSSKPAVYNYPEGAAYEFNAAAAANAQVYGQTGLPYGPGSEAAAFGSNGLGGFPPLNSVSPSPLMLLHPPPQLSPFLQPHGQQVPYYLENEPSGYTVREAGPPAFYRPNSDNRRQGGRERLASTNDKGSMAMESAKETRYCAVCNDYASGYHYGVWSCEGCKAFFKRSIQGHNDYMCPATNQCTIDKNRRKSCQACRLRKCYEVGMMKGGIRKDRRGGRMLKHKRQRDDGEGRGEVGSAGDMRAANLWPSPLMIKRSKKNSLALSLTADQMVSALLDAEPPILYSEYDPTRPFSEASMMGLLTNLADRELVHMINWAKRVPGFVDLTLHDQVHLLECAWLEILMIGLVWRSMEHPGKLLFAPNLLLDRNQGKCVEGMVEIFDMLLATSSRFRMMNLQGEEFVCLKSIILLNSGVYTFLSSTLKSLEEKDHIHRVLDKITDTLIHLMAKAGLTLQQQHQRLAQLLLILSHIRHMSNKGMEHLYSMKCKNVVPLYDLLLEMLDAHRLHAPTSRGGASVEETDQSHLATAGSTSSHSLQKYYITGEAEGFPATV
Experiment: qHTS assay to identify small molecule agonists of the estrogen receptor alpha (ER-alpha) signaling pathway in the presence of an antagonist (AID 1259383; calls by dose curve; note: top concentration of the series differs between compounds; nearly all actives have a fitted effect of over 15% in size)
Conditions: VM7Luc4E2 cells, ERE-luciferase, +ICI-182,780, 22 h; series mostly up to 92.4 µM
Procedure, shortened: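 Stably transfected VM7Luc4E2 reporter cells, kept 5 days in charcoal-stripped serum, received ICI-182,780 at 10.0nM final before compound addition. Following 22hr incubation at 37C and 5% CO2, luciferase signal was read by luminescence.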

Which Potency does the source give for `CCOC(=O)Nc1ccc(NCc2ccc(F)cc2)nc1N` here?
The Potency was “inactive”.

For `O=C1NC(=O)[C@@]2(CCOc3ccc(F)cc32)N1`, which Potency is on record?
Its Potency is “inactive”.

Which Potency does the source give for `CCO/C([O-])=N/c1c[n+](N2CCOCC2)no1` here?
The Potency was “inactive”.

For `COC(=O)C1=C(C)NC(C)=C(C(=O)OC)C1c1ccccc1[N+](=O)[O-]`, which Potency is on record?
Its Potency is “inactive”.

Which Potency does the source give for `O=C[C@H](O)[C@@H](O)[C@H](O)[C@H](O)CO` here?
Its Potency is “inactive”.

With `CC(C)CCCC(C)N` (stereo unspecified) as the compound, how does the Potency read?
The Potency was “inactive”.

With `O=c1n(CCO)c(=O)n(CCO)c(=O)n1CCO` as the compound, how does the Potency read?
Its Potency is “inactive”.

Which Potency does the source give for `CCCCCCCCCCCCCCCCC` here?
The Potency was “inactive”.

With `CCC(=O)OC(C)c1ccccc1` (stereo unspecified) as the compound, how does the Potency read?
Its Potency is “inactive”.

For `Nc1c[n+](N2CCOCC2)no1`, which Potency is on record?
The Potency was “inactive”.

With `CC1(C)CO[C@@H](CC(=O)O)CN1` as the compound, how does the Potency read?
Its Potency is “inactive”.

For `C1CN(CCOCCN2CCOCC2)CCO1`, which Potency is on record?
Its Potency is “inactive”.

With `O=C1CCCCCCCCCCCN1` as the compound, how does the Potency read?
Its Potency is “inactive”.

For `CCOC(=O)C(=O)OCC`, which Potency is on record?
The Potency was “inactive”.

For `CCOC(=O)c1cccc(N)c1`, which Potency is on record?
Its Potency is “inactive”.

Which Potency does the source give for `COc1cc(C(=O)N2CCCCCCC2)cc(OC)c1OC` here?
The Potency was “inactive”.

For `Cc1cc2c(cc1S(N)(=O)=O)S(=O)(=O)CCC2`, which Potency is on record?
Its Potency is “inactive”.

For `C[C@H](NC(CCc1ccccc1)C(=O)O)C(=O)N1CCC[C@H]1C(=O)O` (stereo partly specified), which Potency is on record?
The Potency was “inactive”.

With `CN1CCC(=C2c3ccccc3CC(=O)c3sccc32)CC1` as the compound, how does the Potency read?
The Potency was “inactive”.

For `COCCCOCCCOC`, which Potency is on record?
Its Potency is “inactive”.

For `CCCCCCCCCCCCCC=O`, which activation is on record?
Its activation is -0.924% [at 8.39 µM] (inactive).
